# Results: the supplement of paper PMC4894684
# Structures can show the parent of a compound that is named as a salt. ± gives the standard deviation of the averaged measurements.
# Test system: Toxoplasma gondii RH (in HFF)
# Experiment: parasite growth relative to the screen mean (all compounds = 100%); higher = less inhibition of parasite growth
# Conditions: 5 µM; 72 h; oxygen 21 %
# Procedure, shortened: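 Parasite growth was reported relative to the screen mean. In that scale, the mean of all compounds equals 100%, and values are averaged over two screens. Compounds from 10 mM DMSO stocks were pin-transferred to 5 µM final onto confluent human foreskin fibroblasts in 96-well plates, infected within 2 h with RH β-Gal–GFP Toxoplasma (MOI 1:5) and grown 72 h at 21% O2, with parasite number read by a CPRG β-Gal assay against in-plate standard curves. Uninfected host-cell viability was checked with CellTiter-Blue.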
row,Compound,parasite growth
1,Nc1ccc(-c2nc3ccc(-c4nc5ccc(N)cc5[nH]4)cc3[nH]2)cc1,89.6 ± 5.3%
2,CC1(C)O[C@@H]2[C@@H](CO[C@@]3(COS(N)(=O)=O)OC(C)(C)O[C@@H]23)O1 [Topiramate],112 ± 8.3%
3,CCCCn1c(=O)c2[nH]c(C34CC5CC(CC3C5)C4)nc2n(CCCO)c1=O,101 ± 16%
4,CC(C)NC[C@H](O)COc1ccc(CC(N)=O)cc1 [S-(-)-Atenolol],149 ± 12%
5,N=C(N)c1ccc(N2CCN(C3CCN(CC(=O)O)CC3)CC2)cc1,128 ± 33%
6,COC(=O)[C@@H]1CC2=CC(=O)CC[C@]2(C)[C@@]23O[C@@H]2C[C@@]2(C)[C@@H](CC[C@@]24CCC(=O)O4)[C@H]13 [Eplerenone],132 ± 22%
7,Cc1ccc([N+](=O)[O-])cc1S(=O)(=O)N(C)C,74.2 ± 14%
8,O=C(O)Cc1ccc(OCCNC[C@H](O)c2ccccc2)cc1 [ZD 2079 hydrochloride],119 ± 12%
9,C[C@@H](CN1CCC(n2c(=O)[nH]c3cc(Cl)ccc32)CC1)NC(=O)c1ccc2ccccc2c1,5.93 ± 2.3%
10,COc1cc(Br)c(S(=O)(=O)Nc2ccc(Cl)c(O[C@@H]3CCN(C)C3)c2)cc1OC,57.1 ± 16%
11,O=c1cc(-c2ccc(O)cc2)oc2cc(O)cc(O)c12 [Apigenin],102 ± 21%
12,NC(=O)N1c2ccccc2CC(O)c2ccccc21 (stereo not drawn) [Licarbazepine],122 ± 9.9%
13,COC(=O)c1c(C)[nH]c(C)c1C(=O)c1ccccc1Cc1ccccc1,116 ± 37%
14,CNCCC(Oc1ccccc1OC)c1ccccc1 (stereo not drawn) [Nisoxetine hydrochloride],67 ± 20%
15,O=C1NC(=O)c2cc(Nc3ccc(F)cc3)c(Nc3ccc(F)cc3)cc21,171 ± 51%
16,CCOC(=O)C1=C(C)NC(=S)NC1c1cccc(O)c1 (stereo not drawn) [Monastrol],126 ± 29%
17,CCN(CC)CCOC(=O)c1cc(Cl)c(N)cc1OC [SDZ 205-557 hydrochloride],105 ± 6.7%
18,O=c1c(O)c(-c2ccc(O)cc2)oc2cc(O)cc(O)c12 [Kaempferol],155 ± 7.1%
19,O=C(Nc1ccccc1)c1cc([N+](=O)[O-])ccc1Cl,103 ± 18%

row,Compound,parasite growth
1,Nc1nc2ccc(OC(F)(F)F)cc2s1 [Riluzole hydrochloride],88.1 ± 11%
2,C[C@@H](CN1CCC(Cc2ccccc2)CC1)[C@@H](O)c1ccc(O)cc1 [Ro 25-6981 maleate],121 ± 23%
3,CCCCCCCC/C=C\CCCCCCCC(=O)NCc1ccc(O)c(OC)c1 [Olvanil],155 ± 38%
4,CN(C)CCC=C1c2ccccc2COc2ccccc21 [Doxepin hydrochloride],159 ± 36%
5,O=C(O)c1ccc(-c2c[nH]c3ncc(-c4ccccc4)cc23)cc1C1CCCC1,46.2 ± 9.6%
6,CCn1c(=O)n(C2=C(CO)CN(CC3CCCCCCC3)CC2)c2ccccc21,174 ± 19%
7,O=C(O)CCc1ccc(NCc2cccc(Oc3ccccc3)c2)cc1,198 ± 12%
8,COc1cc2ncnc(Nc3ccc(Cl)cc3F)c2cc1OC,28.9 ± 13%
9,COCCNC(=O)COc1ccc(OCCNC[C@H](O)COc2ccccc2)cc1 [ZD 7114 hydrochloride],123 ± 7%
10,COC(=O)C1=C(C)NC(C)=C([N+](=O)[O-])C1c1ccccc1C(F)(F)F (racemic),167 ± 8.8%
11,CN(C)CCCN1c2ccccc2CCc2ccc(Cl)cc21 [Clomipramine hydrochloride],38.4 ± 2.9%
12,CC(O)(C(=O)Nc1ccc(S(=O)(=O)c2ccccc2)cc1)C(F)(F)F (stereo not drawn),59.3 ± 19%
13,CN(C)CCCSC(=N)N [Dimaprit dihydrochloride],73.36 ± 0.62%
14,COc1cccc2c1C(=O)c1c(O)c3c(c(O)c1C2=O)C[C@@](O)(C(C)=O)C[C@@H]3O[C@H]1C[C@H](N)[C@H](O)[C@H](C)O1 [Daunorubicin hydrochloride],< 0%
15,CN1C(=O)C(Cc2c[nH]c3ccccc23)NC1=S (stereo not drawn) [Necrostatin-1],186 ± 6.6%
16,Nc1nccc(-c2ccc3noc(-c4ccc(Cl)cc4)c3c2)n1 [PIM 1 Inhibitor 2],69.9 ± 15%
17,O=c1c(O)c(-c2ccc(O)c(O)c2)oc2cc(O)cc(O)c12 [Quercetin],180 ± 32%
18,CC(C)[N+]1(C)[C@@H]2CC[C@H]1C[C@@H](OC(=O)C(CO)c1ccccc1)C2 (stereo partly drawn) [Ipratropium bromide],76.1 ± 21%
19,Oc1ccc(C2CNCCc3c2cc(O)c(O)c3Cl)cc1 (stereo not drawn) [Fenoldopam hydrochloride],105 ± 14%
